Laboratory results: PubChem BioAssay (Tox21)
Where “and” joins values, the source holds several entries; their conditions need not be identical. Equal values may be shown once. Records with an inconclusive call do not appear. A structure can be active in one record and inactive in another. Calls of active or inactive are those of the source. Unless noted, calls come from the whole dose curve.

What was measured:
[1] = Nuclear factor erythroid 2-related factor 2/antioxidant responsive element (Nrf2/ARE) small molecule agonists: qHTS cell viability counter screen in human keratinocytes (AID 1919968; active = well fitted cell-killing curve with a large enough effect in the repeat runs; note: nearly all actives have a fitted effect of over 55% in size)
In short: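 After a 5 h attachment period, ARE-reporter keratinocytes were dosed with compounds in DMSO and then cultured 23 h at 37 C. Cell viability came from CellTiter-Fluor signal read after a further 1 h.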

[2] = Nuclear factor erythroid 2-related factor 2/antioxidant responsive element (Nrf2/ARE) small molecule agonists: luciferase reporter gene qHTS assay in human keratinocytes (AID 1919969); note: nearly all actives have a fitted effect of over 35% in size; note: potency is the fitted concentration of half-maximal effect
[3] = G protein-coupled receptor (GPCR) small molecule agonists, calcium flux assay: HEK293 wild type cell line counter screen (AID 1920065)
In short: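 Calcium-sensitive dye, loaded 1 h at 37 C into cells cultured 18 h, reports compound-evoked calcium release as fluorescence (Ex/Em 480/540), measured over 3 min. Agonist mode; 15-point titrations, triplicate.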

[4] = p53 small molecule agonists, cell-based qHTS assay with human liver microsomes (AID 1963577)
In short: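 p53RE-bla reporter cells were pre-incubated 5 h at 37 C, then treated with compounds plus human liver microsomes (0.5 mg/mL final) and NADPH (0.5 mg/mL final) for 16 h at 37 C. Beta-lactamase activity was read by LiveBLAzer fluorescence after 2 h at room temperature.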

[5] = p53 small molecule agonists, cell-based qHTS assay with rat liver microsomes (AID 1963578)
In short: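 p53RE-bla cells were exposed to compounds together with rat liver microsomes (0.5 mg/mL final) and NADPH (0.5 mg/mL final) for 16 h at 37 C, then read by LiveBLAzer beta-lactamase fluorescence after 2 h at room temperature.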

[6] = p53 small molecule agonists, cell-based qHTS assay with human liver microsomes: qHTS cell viability counter screen (AID 1963579); note: nearly all actives have a fitted effect of over 45% in size
In short: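 p53RE-bla cells (4,000/well) were pre-incubated 5 h at 37 C, then given compounds in DMSO plus human liver microsomes (0.5 mg/mL final) and NADPH (0.5 mg/mL final) for 16 h at 37 C. Viability was read by CellTiter-Glo luminescence.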

[7] = p53 small molecule agonists, cell-based qHTS assay with rat liver microsomes: qHTS cell viability counter screen (AID 1963580); note: nearly all actives have a fitted effect of over 45% in size
In short: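 Intracellular ATP, by CellTiter-Glo luminescence, defines viability. HCT-116 p53RE-bla cells, 4,000 per well, were compound-treated in the presence of rat liver microsomes and NADPH for 16 h at 37 C.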

[8] = p53 small molecule agonists, cell-based qHTS assay: qHTS cell viability counter screen (AID 1963581); note: nearly all actives have a fitted effect of over 45% in size
In short: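 Following 5 h attachment, HCT-116 p53RE-bla cells took up compound for 16 h at 37 C; the reporter was read with B/G FRET substrate (2 h RT), and viability then via CellTiter-Glo ATP luminescence.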

[9] = p53 small molecule agonists, cell-based qHTS assay (AID 1963582; active = well fitted activation curve with a large enough effect in the signal ratio in the repeat runs, not every such curve was filed as active; the % refers to the signal ratio)
In short: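 In this cell-based concentration-response screen, a p53 response element drives beta-lactamase; cells received DMSO-borne compounds after 5 h culture and were incubated a further 16 h before FRET substrate development.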

[10] = target: 5-hydroxytryptamine receptor 2A (Homo sapiens) (UniProt P28223); experiment: 5-hydroxytryptamine receptor 2A (HTR2A) small molecule antagonists, cell-based qHTS assay (AID 1963586); note: nearly all actives have a fitted effect of over 45% in size
In short: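 Antagonist-mode intracellular calcium assay: DOI (4 nM) added after 5 min compound pre-incubation at room temperature to dye-loaded HTR2A-CHO cells. Fluorescence followed for 3 min, sampled every second.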

[11] = target: 5-hydroxytryptamine receptor 2A (Homo sapiens) (UniProt P28223); experiment: 5-hydroxytryptamine receptor 2A (HTR2A) small molecule agonists, cell-based qHTS assay (AID 1963587); note: nearly all actives have a fitted effect of over 30% in size
In short: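 Kinetic calcium-flux fluorescence (2 min, 1 sec intervals) after compound addition in agonist mode. HTR2A-CHO cells were cultured 18 h, then dye-loaded 1 h at 37 C.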

[12] = target: Muscarinic acetylcholine receptor M1 (Homo sapiens) (UniProt P11229); experiment: Cholinergic receptor muscarinic 1 (CHRM1) small molecule antagonists, cell-based qHTS assay (AID 1963588); note: nearly all actives have a fitted effect of over 40% in size
In short: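 CHRM1-CHO calcium-flux assay, antagonist mode. Cells were seeded 18 h, dye-loaded 1 h at 37 C and given compound for 5 min at RT, then acetylcholine was added at 50nM. FDSS fluorescence was read 3 min; 15 concentrations, three runs.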

[13] = target: Muscarinic acetylcholine receptor M1 (Homo sapiens) (UniProt P11229); experiment: Cholinergic receptor muscarinic 1 (CHRM1) small molecule agonists, cell-based qHTS assay (AID 1963589); note: nearly all actives have a fitted effect of over 35% in size
In short: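 Measures agonist-induced intracellular calcium rise. Stable human CHRM1 CHO line, 1 h dye load at 37 C, compounds from DMSO, kinetic fluorescence read.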

[14] = cAMP Responsive Elements (CRE) small molecule agonists, cell-based qHTS assay (AID 1963590)
In short: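 A CRE-responsive beta-lactamase reporter in HEK 293T cells was used. Treatment ran 3 h at 37 C; detection used LiveBLAzer B/G FRET substrate for 2 h at room temperature.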

[15] = cAMP Responsive Elements (CRE) small molecule antagonists, cell-based qHTS assay (AID 1963591; active = well fitted inhibition curve with a large enough effect in the signal ratio in the repeat runs, not every such curve was filed as active; the % refers to the signal ratio)
In short: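 HEK293T cells carrying a CRE-driven beta-lactamase reporter receive compound and NKH477 (0.25 uM final) for 3 h. Fluorescence from LiveBLAzer B/G FRET substrate is read after 2 h at room temperature.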

[16] = target: Beta-2 adrenergic receptor (Homo sapiens) (UniProt P07550); experiment: Adrenergic beta2 receptor (ADRB2) small molecule antagonists, cell-based qHTS assay (AID 1963592); note: series mostly up to about 92 µM; nearly all actives have a fitted effect of over 50% in size
In short: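 Cells (CHO, stable ADRB2 overexpression) incubated 18-20hr at 37C; compounds added from DMSO; agonist mix (1nM isoproterenol, 100uM IBMX, 25uM Ro-20-1724) added; 0.5hr RT; d2-cAMP and anti-cAMP-cryptate added; 1hr RT; 665/615 nm read.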

[17] = target: Beta-2 adrenergic receptor (Homo sapiens) (UniProt P07550); experiment: Adrenergic beta2 receptor (ADRB2) small molecule agonists, cell-based qHTS assay (AID 1963593);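 note: CHO cells stably overexpressing human ADRB2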
In short: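 CHO cells stably over-expressing ADRB2 were plated overnight at 37C, then dosed with compounds plus a stimulation mix containing 100uM IBMX and 25uM Ro-20-1724 for 0.5hr at room temperature. cAMP was measured by HTRF competition, 1hr.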

[18] = target: D(2) dopamine receptor (Homo sapiens) (UniProt P14416); experiment: Dopamine D2 receptor (DRD2) small molecule agonists, cell-based qHTS assay (AID 1963594); note: nearly all actives have a fitted effect of over 35% in size
In short: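 cAMP accumulation in DRD2-HEK293 cells measured by HTRF after 1 h detection; compounds added 10 min before NKH477 (200nM […]) forskolin-analogue stimulation, 30 min at room temperature, with Ro20-1724 present at 0.1 mM final.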

[19] = target: D(2) dopamine receptor (Homo sapiens) (UniProt P14416); experiment: Dopamine D2 receptor (DRD2) small molecule antagonists, cell-based qHTS assay (AID 1963595; active = well fitted inhibition curve with a large enough effect in the signal ratio in the repeat runs, with a control signal flat; the % refers to the signal ratio)
In short: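 Human DRD2 antagonist qHTS measuring cAMP by HTRF. The cells are exposed to compound for 10 min, then to NKH477 (200 nM) and quinpirole (12 nM) for 30 min at RT, with Ro20-1724 (0.1 mM) present throughout.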

[20] = target: Gonadotropin-releasing hormone receptor (Homo sapiens) (UniProt P30968); experiment: Human gonadotropin-releasing hormone receptor (GnRHR) small molecule agonists, calcium flux assay in GnRHR-HEK293 cells (AID 1920063); note: nearly all actives have a fitted effect of over 35% in size
In short: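 We seeded human GnRHR-expressing HEK293 cells for 18 hours, loaded them with calcium dye for an hour at 37 C, added test compounds, and recorded fluorescence intensity kinetically for three minutes.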
% is set by controls: 0 for no effect and ±100 for the full control effect.

5-hydroxytryptamine receptor 2A (Homo sapiens), sequence (P28223 whole entry, looked up): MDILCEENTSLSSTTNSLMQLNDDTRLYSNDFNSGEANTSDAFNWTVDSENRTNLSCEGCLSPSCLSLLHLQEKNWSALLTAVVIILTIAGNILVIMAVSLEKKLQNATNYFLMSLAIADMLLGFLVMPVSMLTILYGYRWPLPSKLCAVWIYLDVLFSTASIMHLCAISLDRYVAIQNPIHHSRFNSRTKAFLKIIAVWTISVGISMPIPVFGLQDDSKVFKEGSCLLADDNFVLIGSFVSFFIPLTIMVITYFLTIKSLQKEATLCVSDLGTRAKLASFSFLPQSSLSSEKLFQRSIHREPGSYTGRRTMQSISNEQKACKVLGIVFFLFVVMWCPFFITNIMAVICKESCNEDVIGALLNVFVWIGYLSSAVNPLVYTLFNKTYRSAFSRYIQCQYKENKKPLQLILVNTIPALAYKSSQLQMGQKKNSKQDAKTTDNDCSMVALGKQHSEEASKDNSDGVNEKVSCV
Beta-2 adrenergic receptor (Homo sapiens), sequence (P07550 whole entry, looked up): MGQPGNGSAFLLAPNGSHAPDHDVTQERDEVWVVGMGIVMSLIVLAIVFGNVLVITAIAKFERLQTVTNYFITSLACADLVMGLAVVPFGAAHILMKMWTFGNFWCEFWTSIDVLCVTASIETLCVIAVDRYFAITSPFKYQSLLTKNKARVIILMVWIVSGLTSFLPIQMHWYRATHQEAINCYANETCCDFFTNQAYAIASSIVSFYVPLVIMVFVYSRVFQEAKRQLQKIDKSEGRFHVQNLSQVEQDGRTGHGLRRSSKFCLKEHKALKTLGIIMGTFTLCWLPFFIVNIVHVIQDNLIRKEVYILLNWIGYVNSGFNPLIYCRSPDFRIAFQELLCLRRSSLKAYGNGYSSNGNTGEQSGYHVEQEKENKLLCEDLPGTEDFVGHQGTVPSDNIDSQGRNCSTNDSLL
Gonadotropin-releasing hormone receptor (Homo sapiens), sequence (P30968 whole entry, looked up): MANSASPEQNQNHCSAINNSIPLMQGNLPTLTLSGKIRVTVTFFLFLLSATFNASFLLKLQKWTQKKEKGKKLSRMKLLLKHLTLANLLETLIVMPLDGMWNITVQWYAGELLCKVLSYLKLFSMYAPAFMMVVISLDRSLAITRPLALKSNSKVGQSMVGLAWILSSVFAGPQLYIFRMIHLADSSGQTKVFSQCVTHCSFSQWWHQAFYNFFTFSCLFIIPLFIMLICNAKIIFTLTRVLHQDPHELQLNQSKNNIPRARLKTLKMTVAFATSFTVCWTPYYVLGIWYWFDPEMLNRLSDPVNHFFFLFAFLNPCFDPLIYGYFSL
Muscarinic acetylcholine receptor M1 (Homo sapiens), sequence (P11229 whole entry, looked up): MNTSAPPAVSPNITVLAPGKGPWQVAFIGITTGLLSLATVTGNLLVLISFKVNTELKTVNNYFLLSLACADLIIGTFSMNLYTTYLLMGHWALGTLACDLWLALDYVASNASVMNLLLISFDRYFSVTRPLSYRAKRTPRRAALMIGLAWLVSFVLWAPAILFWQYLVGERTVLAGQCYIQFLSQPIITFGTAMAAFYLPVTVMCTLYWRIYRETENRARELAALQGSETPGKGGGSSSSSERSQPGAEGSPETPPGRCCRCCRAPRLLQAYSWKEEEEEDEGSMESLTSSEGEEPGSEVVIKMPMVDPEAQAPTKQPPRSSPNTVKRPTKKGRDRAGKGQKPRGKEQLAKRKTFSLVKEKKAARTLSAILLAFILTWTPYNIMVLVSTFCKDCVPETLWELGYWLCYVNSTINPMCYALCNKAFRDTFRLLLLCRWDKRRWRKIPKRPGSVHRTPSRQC
D(2) dopamine receptor (Homo sapiens), sequence (P14416 whole entry, looked up): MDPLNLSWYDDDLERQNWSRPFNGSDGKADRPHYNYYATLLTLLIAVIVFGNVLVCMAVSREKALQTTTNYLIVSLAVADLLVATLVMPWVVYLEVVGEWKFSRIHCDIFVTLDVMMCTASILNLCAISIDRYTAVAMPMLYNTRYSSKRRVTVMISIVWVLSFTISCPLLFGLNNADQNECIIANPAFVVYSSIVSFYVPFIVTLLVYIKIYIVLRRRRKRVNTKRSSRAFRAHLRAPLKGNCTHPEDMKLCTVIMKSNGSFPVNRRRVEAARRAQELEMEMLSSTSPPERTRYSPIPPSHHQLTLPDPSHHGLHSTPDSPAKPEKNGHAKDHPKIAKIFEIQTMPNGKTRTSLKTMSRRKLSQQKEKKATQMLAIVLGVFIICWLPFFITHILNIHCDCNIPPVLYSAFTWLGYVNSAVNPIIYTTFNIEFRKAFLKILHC

CC1(C)C(=O)N(Cl)C(=O)N1Cl
inactive: Potency [1] | Potency [2] | Potency [3] | Potency [4] | Potency [5] | Potency [6] | Potency [7] | Potency [8] | Potency [9] | Potency [10] | Potency [11] | Potency [12] | Potency [13] | Potency [14] | Potency [15] | Potency [16] | Potency [17] | Potency [18] | Potency [19]

C=CN1CCCC1=O
inactive: Potency [1] | Potency [2] | Potency [3] | Potency [4] | Potency [5] | Potency [6] | Potency [7] | Potency [8] | Potency [9] | Potency [10] | Potency [11] | Potency [12] | Potency [13] | Potency [14] | Potency [15] | Potency [16] | Potency [18] | Potency [19]

CCCCCCCCCCCCO
inactive and 67.8 µM (active): Potency [2]
inactive: Potency [1] | Potency [3] | Potency [4] | Potency [5] | Potency [6] | Potency [7] | Potency [8] | Potency [9] | Potency [10] | Potency [11] | Potency [12] | Potency [13] | Potency [14] | Potency [15] | Potency [16] | Potency [17] | Potency [18] | Potency [19]

COC(=O)C(C)Oc1ccc(Oc2ncc(C(F)(F)F)cc2Cl)cc1 (centres undefined)
inactive: Potency [1] | Potency [2] | Potency [3] | Potency [4] | Potency [5] | Potency [6] | Potency [7] | Potency [8] | Potency [9] | Potency [10] | Potency [11] | Potency [12] | Potency [13] | Potency [14] | Potency [15] | Potency [16] | Potency [18] | Potency [19]

CN(C)CCOC(=O)COc1ccc(Cl)cc1
inactive: Potency [1] | Potency [2] | Potency [20] | Potency [3] | Potency [4] | Potency [5] | Potency [6] | Potency [7] | Potency [8] | Potency [10] | Potency [11] | Potency [12] | Potency [15] | Potency [16] | Potency [17] | Potency [18] | Potency [19]

OC1C(O)C(O)C(O)C(O)C1O (centres undefined)
inactive: Potency [1] | Potency [2] | Potency [20] | Potency [3] | Potency [6] | Potency [7] | Potency [8] | Potency [10] | Potency [11] | Potency [12] | Potency [13] | Potency [15] | Potency [16] | Potency [17] | Potency [18] | Potency [19]

O=C(O)c1cn(-c2ccc(F)cc2)c2cc(N3CCNCC3)c(F)cc2c1=O
inactive: Potency [1] | Potency [2] | Potency [20] | Potency [3] | Potency [4] | Potency [5] | Potency [6] | Potency [7] | Potency [9] | activity change, negative = inhibition [16] 3.86% [at 19 µM] | activation [17] -25.8% [at 19 µM] | Potency [19]
